Compound activity (PubChem BioAssay)
WNV NS2B-NS3 inh: inhibitors of WNV NS2B-NS3 protease, primary screen, biochemical, fluorogenic substrate; Genome polyprotein (West Nile virus), P06935; fluorogenic substrate Ex360/Em465; active compounds read low; z-score (no concentration beside the values); 0.18% of 65,000 active; AID 577, 2007; in the data active = z-score below about -3
M1 antag: antagonists of rat M1 muscarinic receptor. 3.4% of 64,000 active. AID 628, 2007. Muscarinic acetylcholine receptor M1 (Rattus norvegicus), P08482. B-score at 10 µM. CHO-M1 cells, Fluo-4 calcium, ACh EC80 antagonist mode; active compounds read low;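 active = calcium fluorescence response, raw or row-and-column corrected B-score, differing from the plate sample mean either way at a set confidence level, mostly lower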
M1 ag: M1 muscarinic receptor agonists, primary screen, CHO-M1 cells, Fluo-4 calcium, agonist mode | 3% of 64,000 active | B-score at 10 µM | Fluo-4 calcium fluorescence; active compounds read high;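 active = fluorescence rise, raw or as B-score row- and column-corrected plate score, outside the 99.7% band of its plate's samples, either direction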
BAP1 inh: inhibitors of BAP1 deubiquitinase, primary screen, biochemical, Ub-AMC fluorescence, kinetic; calls only at 20 µM; Ubiquitin carboxyl-terminal hydrolase BAP1 (Homo sapiens), Q92560; recombinant BAP1, Ub-AMC hydrolysis fluorescence kinetic; active compounds read low; 0.48% of 72,000 active; AID 436, 2006;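 active = activity remaining at or below 50% of control, provided the compound also passes the data quality filters; inactive = the rest, including low values that fail the filters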;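 note: 100% = DMSO wells rate and 0% = substrate alone blank rate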
Target sequence (Q92560 whole entry, looked up): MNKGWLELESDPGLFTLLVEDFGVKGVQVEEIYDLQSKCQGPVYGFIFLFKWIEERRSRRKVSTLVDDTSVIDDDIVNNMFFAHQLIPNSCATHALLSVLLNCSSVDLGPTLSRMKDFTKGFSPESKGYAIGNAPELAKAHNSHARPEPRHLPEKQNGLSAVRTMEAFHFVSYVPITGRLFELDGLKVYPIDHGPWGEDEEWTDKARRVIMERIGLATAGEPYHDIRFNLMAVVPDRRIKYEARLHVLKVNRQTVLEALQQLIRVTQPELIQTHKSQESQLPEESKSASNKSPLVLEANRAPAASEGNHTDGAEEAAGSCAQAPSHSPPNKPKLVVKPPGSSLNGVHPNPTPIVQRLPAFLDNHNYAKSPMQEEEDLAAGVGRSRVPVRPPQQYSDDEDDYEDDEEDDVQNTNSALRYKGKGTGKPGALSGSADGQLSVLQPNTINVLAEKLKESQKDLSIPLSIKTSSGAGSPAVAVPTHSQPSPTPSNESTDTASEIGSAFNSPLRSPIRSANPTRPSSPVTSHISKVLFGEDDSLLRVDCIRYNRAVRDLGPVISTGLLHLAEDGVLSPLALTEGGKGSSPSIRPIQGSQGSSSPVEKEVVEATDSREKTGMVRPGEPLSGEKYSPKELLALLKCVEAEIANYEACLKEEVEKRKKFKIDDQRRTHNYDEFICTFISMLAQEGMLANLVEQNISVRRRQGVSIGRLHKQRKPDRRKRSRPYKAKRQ
Abs 340nm: compound light absorbance at 340 nm, profiling panel, artefact control, biochemical, MLSMR library, data from PS, PMK, MK assays | 65,000 tested, under 10 active | fold change at 10 µM | compound absorbance at 340 nm, fold over control | AID 708, 2007;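 active = at 10 µM dose, initial 340 nm absorbance at least 2 fold that of control wells; inactive = change under 2 fold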;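 note: initial absorbance extrapolated from kinetic A340 decline of NADH oxidation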
Autofluor 339: intrinsic fluorescence of library compounds, ex339/em460 – biochemical, MLSMR library, data from DPM-DC assay, artefact control, profiling panel | compound autofluorescence, ex339/em460 nm, NADH buffer; active compounds read high; 1 = no-compound wells, NADH background | fluorescence fold increase at 10 µM | 5.5% of 65,000 active | AID 709, 2007;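 active = at 10 µM, mean starting fluorescence two-fold or more over control wells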;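 note: signal is the first read of a kinetic run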
M1 ag confirm: rat M1 muscarinic receptor agonists, confirmation, CHO-M1 cells, Fluo-4 calcium, duplicate retest | 19% of 1,700 active | AID 1488, 2009 | fluorescence change (max-min) at 10 µM | shares compounds with M1 ag | Fluo-4 calcium fluorescence, agonist mode; actives lie on both sides;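 active = fluorescence change differs from the solvent-only DMSO control mean at a set confidence level in both duplicate runs; inconclusive = differs from solvent-only control mean in just one of two runs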;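 note: an EC20 dose of acetylcholine follows compound addition during the same imaging run; raw fluorescence intensity difference in instrument units with no normalization to controls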
M4 ag counter: agonist activity at rat M4 receptor, confirmation, counter-screen for M1 allosteric modulator project, cell-based, agonist mode | shares compounds with M1 ag | CHO M4/Gqi5 cells, Fluo-4 calcium fluorescence; actives lie on both sides | fluorescence change (max-min) at 10 µM | 9% of 1,700 active;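 active = fluorescence change differing from the plate's solvent-only control wells at 99.7% confidence in both duplicates, whether higher or lower; inconclusive = differs from solvent controls in only one of two duplicates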
An asterisk follows results filed as active; i = inactive; ? = inconclusive; . = no result shown. Hits are enriched below; roughly 9.7% of the tested compounds scored in any of these assays.

SMILES	WNV NS2B-NS3 inh	M1 antag	M1 ag	BAP1 inh	Abs 340nm	Autofluor 339	M1 ag confirm	M4 ag counter
CCOc1ccc2c(C)c(CC)c(=O)oc2c1I	.	.	.	i	.	.	.	.
CCCOc1ccc2ccccc2c1/C=N/n1c(C)nnc1-n1nc(C)cc1C	-0.52	-0.5	3.36*	i	1.09	1.12	?	-37.5
Cc1ccc(-n2c(=O)[nH]c3c(C(N)=O)nc(CC(C)C)nc32)cc1	0.96	0.788	-0.048	i	1	1.68	.	.
CCSc1nnc(NC(=O)c2ccccn2)s1	2.82	-0.105	11.2*	i	1.03	1	?	-59.5
O=C(Nc1ccccc1C(=O)NC(Cc1c[nH]c2ccccc12)C(=O)O)c1ccco1 (stereo not given)	-1.13	0.0127	-2.59*	i	1.04	1.11	-28.1*	-67.1
Cc1ccc(Cl)cc1N(Cc1ccc(C(=O)NCC2CCCO2)cc1)S(=O)(=O)c1ccccc1 (stereo not given)	.	.	.	i	.	.	.	.
COc1cccc(-c2nc(Cc3ccc(OC)c(OC)c3)no2)c1	0.81	.	.	i	1	1.1	.	.
O=C(CC1SC(=Nc2ccccc2)N(CCCO)C1=O)Nc1ccc(Cl)cc1 (stereo not given)	-1.27	-0.887	4.44*	.	1.04	1.1	-4.55	?
CCOC(=O)C1=C(N)Oc2cc(C)n(CCc3ccc(OC)c(OC)c3)c(=O)c2C1c1cccnc1 (stereo not given)	-0.45	-0.648	8.47*	i	1.04	1.15	?	-67.2
CCCCOC(=O)Cn1c(=O)c2c(nc(Br)n2Cc2ccccc2)n(C)c1=O	0.07	-0.00901	7.51*	i	1.02	1.13	-18.4	-45.3
O=C(c1cc(-c2ccncc2)nc2ccccc12)N1CCN(c2ccccn2)CC1	0.62	-0.342	1.55	i	1.04	1.08	.	.
O=C(c1ccco1)N1CCN(c2nc3ccccc3n3nnnc23)CC1	0.64	-1.43	7.4*	i	1.06	1.55	22.1	14.4
Cc1ccc(C)c(OCC(O)CN2CCCCC2C)c1 (stereo not given)	-0.22	0.369	0.484	i	1.1	1.12	.	.
COc1ccccc1N(C)S(=O)(=O)c1ccc(C(=O)OCC(=O)NCc2ccco2)cc1	1.15	-0.65	6.86*	i	1.01	1.09	-18.9	-38.2
CC(=O)NCc1nc2ccccc2[nH]1	.	.	.	i	.	.	.	.
Cn1c(-c2ccc3c(c2)OCO3)cnc1NC(=O)CCC(=O)NCCc1ccccc1	-0.94	0.556	-0.172	i	1.03	1.17	.	.
COc1cccc(N2CCN(c3ncnc4c3[nH]c3ccccc34)CC2C)c1 (stereo not given)	0.56	-3.44*	11.2*	i	1.05	1.39	?	-52.3
COc1cc2ccccc2cc1C(=O)Nc1ccc(N2CCN(C)CC2)cc1	-1.08	-8.01*	5.87*	i	1.06	1.15	-24.1*	-47.4
CCN(CC)S(=O)(=O)c1ccc(C)cc1	.	.	.	i	.	.	.	.
O=C(c1ccco1)N1CCN=C1SCc1cccnc1	-0.87	0.182	-0.216	i	0.98	0.98	.	.
Cc1ccc(Cl)cc1N1CCN(C(=O)Cn2ccc3ccccc3c2=O)CC1	0.38	-0.0472	8.75*	i	0.99	1.14	3.71	-26.1
CCOC(=O)c1oc2ccccc2c1CN1CCOCC1	-0.19	-0.31	-1.22	i	0.97	1.07	.	.
CCCCCCCC/C=C\CCCCCCCC(=O)NCCO	.	.	.	i	.	.	.	.
CSCCOC(=O)C1=C(C)NC(=O)NC1c1cccc([N+](=O)[O-])c1 (stereo not given)	.	.	.	i	.	.	.	.
CCOC(=O)c1c(NC(=O)C(C)(C)C)sc(C(=O)Nc2ccccc2)c1C	.	.	.	i	.	.	.	.
SMILES	WNV NS2B-NS3 inh	M1 antag	M1 ag	BAP1 inh	Abs 340nm	Autofluor 339	M1 ag confirm	M4 ag counter
CC(=O)c1cccc(NC(=O)c2ccccc2Br)c1	.	.	.	i	.	.	.	.
Cn1cc(C(=O)c2ccccc2)cc1-c1nc2ccccc2n1C	1.55	-0.627	6.55*	i	1.08	1.18	-2.99	-6.84
CCOC(=O)N1CCC(NCCNC(=O)c2ccc(Cl)cc2)CC1	-1.54	-0.875	18.2*	i	1.05	1.18	115*	1.44
N#Cc1cn(-c2ccccc2)nc1-c1ccccc1	0.13	-0.0278	0.0504	i	0.98	1.09	.	.
C(#Cc1ccccc1)CN1CCCCC1	.	.	.	i	.	.	.	.
O=C(Nc1ccccc1)N1CC=C(c2ccc(F)cc2)CC1	-0.02	-3.15*	5.41*	.	1.01	1.11	?	?
CCOC(=O)C(C(=O)Nc1ccccc1)C1CCCCC1 (stereo not given)	2.32	-0.259	-0.458	i	1.04	1.07	.	.
CCc1nc2oc3ccccc3c(=O)c2c(=O)n1CCOC	-0.6	0.49	1.56	i	0.97	1.16	.	.
COc1cc(OC)cc(C(C(=O)NCc2ccccc2)N(Cc2ccco2)C(=O)c2ccno2)c1 (stereo not given)	1.02	-0.303	7.11*	i	1.02	1.1	-14.3	?
COCCCn1c(C(C)C)nc2oc3cc(OC)ccc3c(=O)c2c1=O	1.12	1.81	13.3*	i	1.05	1.16	-10.1	-23.3
Cc1nc2ccc3nc(NC(=O)c4ccc(S(=O)(=O)N(C)c5ccccc5)cc4)sc3c2s1	.	.	.	i	.	.	.	.
CN=C(NS(=O)(=O)c1ccc(C)cc1)c1ccccc1	.	.	.	i	.	.	.	.
CCOC(=O)C1CCN(C(=O)Nc2ccc3oc(C)nc3c2)CC1	-0.74	0.908	1.09	i	1.02	1.14	.	.
Cc1ccc(C2C(C#N)=C(N)Oc3nc(-c4ccccc4)[nH]c32)o1 (stereo not given)	0.6	-0.14	3.48*	i	1	1.14	-23.8*	-34.9
CCCC(=O)c1ccc(N2CCN(C(=O)c3ccccc3Br)CC2)c(F)c1	-0.41	-3.24*	3.08*	i	1.02	1.12	?	-45.9
COc1ccc(S(=O)(=O)Nc2cc(C)c(O)cc2C(C)C)cc1	-1.31	0.35	4.66*	i	1	1.02	-11.3	-47.5
CC1CCCCC1NS(=O)(=O)c1ccc(S(=O)(=O)NCc2ccncc2)cc1 (stereo not given)	0.00138	-0.492	3.49*	i	0.95	1.05	-10.6	-9.61
